Hits are enriched below; roughly 12% of the tested compounds scored in any of these assays.
JMJD2A Tudor – inhibitors of human JMJD2A Tudor domain; O75164; AlphaScreen JMJD2A-Tudor / H3K4me3 peptide binding; 390,000 tested, 4.4% active; AID 504339; Potency, µM (top dose mostly 114 µM), usual class: inhibitors; further: nearly all actives have a fitted effect of over 50% in size
G9a inh – blocks human histone lysine methyltransferase G9a; AID 504332; G9a H3K9 monomethylation, AlphaScreen, 2 h; Potency, µM (doses to about 102 µM), most hits filed as inhibitors; 350,000 tested, 8.8% active; further: nearly all actives have a fitted effect of over 75% in size
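G9a (20 nM) was preincubated 15 min with compound, then reacted 2 h at room temperature with 500 nM biotin-H3K9 peptide and 20 µM SAM. Monomethyl-H3K9 detected by AlphaScreen using anti-H3K9me1 antibody.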
Sfp inh – inhibitors of Bacillus subtilis Sfp phosphopantetheinyl transferase; AID 1490; Biochemical Sfp PPTase activity, qHTS; 310,000 tested, 3.5% active; Potency, µM, most hits filed as inhibitors; Q9F4F7;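 further: the enzyme is Sfp with the accession as filed and its product quenches rhodamine fluorescence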
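Fluorescence-quenching assay: 15 nM Sfp-PPTase preincubated 15 min at room temperature with compound, then 5 uM rhodamine-CoA and 12.5 uM BHQ-2-labelled YbbR peptide added. Fluorescence (ex 525/em 598 nm) read at start and after 30 min; difference gives rate.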
HP1b chromo inh – blocks HP1-beta chromodomain binding to methylated histone tails. 390,000 tested, 0.56% active. AID 540317. Potency, µM (highest dose often 114 µM), most hits filed as inhibitors. AlphaScreen HP1-beta / biotin-H3K9me3 peptide binding; further: nearly all actives have a fitted effect of over 70% in size
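Compound inhibition of the preformed complex between 50 nM HP1-beta and 50 nM biotinylated H3K9me3 peptide was read by AlphaScreen. Buffer was PBS pH 7.4 with 0.01% Tween-20. Incubations ran 30 min at room temperature, with 10 ug/mL donor/acceptor beads.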
BAZ2B inh – BAZ2B (human) inhibition; Potency, µM (titrated, usually from 114 µM), actives largely listed as inhibitors; 360,000 tested, 4.4% active; Q9UIF8; AlphaScreen BAZ2B-H3K14Ac peptide displacement; further: nearly all actives have a fitted effect of over 60% in size
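Compounds, titrated to a top concentration of 110 uM, were incubated 30 min at room temperature with preformed BAZ2B/acetyl-K14 H3 peptide complex (50 nM each). Proximity signal was measured by AlphaScreen after 20 min with beads.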
L3MBTL1 inh – inhibitors of human L3MBTL1. Potency, µM (top dose mostly 57.1 µM), usual class: inhibitors. 230,000 tested, 0.66% active. AID 485360. AlphaScreen L3MBTL1–H3K9me1 peptide binding. Q9Y468; further: nearly all actives have a fitted effect of over 60% in size
Target sequence (Q9Y468 whole entry, looked up): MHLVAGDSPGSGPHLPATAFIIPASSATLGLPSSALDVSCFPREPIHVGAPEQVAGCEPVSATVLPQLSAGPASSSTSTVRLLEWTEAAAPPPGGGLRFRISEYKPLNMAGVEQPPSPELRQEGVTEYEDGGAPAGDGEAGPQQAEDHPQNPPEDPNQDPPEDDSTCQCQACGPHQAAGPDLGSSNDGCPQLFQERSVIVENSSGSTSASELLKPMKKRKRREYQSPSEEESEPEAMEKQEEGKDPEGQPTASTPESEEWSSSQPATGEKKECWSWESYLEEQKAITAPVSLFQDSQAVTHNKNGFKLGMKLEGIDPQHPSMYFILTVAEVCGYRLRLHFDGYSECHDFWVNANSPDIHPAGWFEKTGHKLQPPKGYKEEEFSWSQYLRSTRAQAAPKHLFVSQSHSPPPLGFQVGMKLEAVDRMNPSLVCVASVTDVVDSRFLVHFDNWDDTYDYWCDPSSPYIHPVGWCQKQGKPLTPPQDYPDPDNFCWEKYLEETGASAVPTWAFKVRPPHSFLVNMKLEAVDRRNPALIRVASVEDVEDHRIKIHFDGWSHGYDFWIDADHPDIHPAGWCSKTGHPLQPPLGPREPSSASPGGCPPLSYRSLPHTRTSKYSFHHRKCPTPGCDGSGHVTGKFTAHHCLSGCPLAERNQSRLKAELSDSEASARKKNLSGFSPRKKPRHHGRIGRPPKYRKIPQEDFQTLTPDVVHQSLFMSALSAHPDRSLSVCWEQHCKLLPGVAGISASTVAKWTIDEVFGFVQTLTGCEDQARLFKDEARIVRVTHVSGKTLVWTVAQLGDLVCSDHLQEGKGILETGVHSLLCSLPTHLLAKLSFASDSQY
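First, the protein-peptide complex forms for 30 min at room temperature (L3MBTL1 50 nM, biotinylated H3K9me1 peptide 75 nM). Next, compounds are pin-transferred and incubated 30 min. Finally, AlphaScreen beads are added and read after 30 min.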
Each line names hits and unclear results; the compound was inactive in the other large screens; ! = repeats disagree. The call rests on the fitted dose curve; in most records, active means well fitted curve in the direction sought with a large enough effect; inconclusive means small, poorly fitted or top-dose-only effect, or another doubt; inactive means no such curve, though single readings can be large; an effect the other way counts as inactive or inconclusive.

COc1ccccc1-c1noc(CCC(=O)Nc2cc(C(F)(F)F)ccc2Cl)n1	G9a inh inconclusive, Sfp inh 18µM (no result: L3MBTL1 inh)
CCCCN(C(=O)CSCC(=O)Nc1ccc(OC)cc1)c1c(N)n(Cc2ccccc2)c(=O)[nH]c1=O	none (no result: Sfp inh)
CCCCCC(=O)Nc1cc(S(=O)(=O)O)cc2cc(S(=O)(=O)O)cc(O)c12	JMJD2A Tudor 1.12µM, HP1b chromo inh 1.41µM (no result: G9a inh, Sfp inh, BAZ2B inh, L3MBTL1 inh)
COc1ccc(NC(=O)COC(=O)Cc2ccccc2[N+](=O)[O-])cc1OC	none (no result: L3MBTL1 inh)
CCOc1ccc(C(=O)Nc2nnc(S(=O)(=O)Nc3ccccc3)s2)cc1	JMJD2A Tudor inconclusive (no result: Sfp inh, L3MBTL1 inh)
Cc1ccc(SCC(=O)Nc2ccc(F)cc2[N+](=O)[O-])cc1C	JMJD2A Tudor inconclusive, G9a inh inconclusive, HP1b chromo inh 50µM, BAZ2B inh 13µM, L3MBTL1 inh inconclusive
Oc1c(C(c2ccccc2F)N2CCCC2)sc2nc(-c3ccco3)nn12 (centres undefined)	none (no result: Sfp inh, L3MBTL1 inh)
COc1ccccc1CNS(=O)(=O)N(C)C	JMJD2A Tudor 50µM
CCOC(=O)c1c(C)[nH]c(C)c1C(=O)COC(=O)c1ccc(OC)cc1	G9a inh 39.8µM, BAZ2B inh inconclusive, L3MBTL1 inh inconclusive
C#CCOCCOCCOCCNc1nc(N2CCN(C(=O)[C@H]([C@@H](C)CC)n3cc(CCCN=C(N)N)nn3)CC2)nc(N2CCN(C(=O)[C@H]([C@@H](C)CC)n3cc(CCC(=O)O)nn3)CC2)n1	none (no result: G9a inh, Sfp inh, BAZ2B inh, L3MBTL1 inh)
COc1ccc(C2=NN(C(=O)c3cccc([N+](=O)[O-])c3)C(c3cccc([N+](=O)[O-])c3)C2)cc1 (centres undefined)	G9a inh inconclusive
COc1ccc(-c2cc(C(=O)NC(C)c3ccccn3)c3ccccc3n2)cc1OC (centres undefined)	JMJD2A Tudor inconclusive (no result: Sfp inh)
Oc1ccc(Cl)cc1CNCC1CCCCC1	none (no result: Sfp inh)
COc1ccc(N2CCN(C(=O)c3ccc(NS(=O)(=O)c4cccc(F)c4)cc3)CC2)cc1	JMJD2A Tudor inconclusive, G9a inh inconclusive, BAZ2B inh inconclusive (no result: L3MBTL1 inh)
Cc1cc(C)c2c(=O)n(CC(=O)Nc3ccc(Cl)cc3)sc2n1	JMJD2A Tudor 1.12µM, G9a inh 0.0891µM, Sfp inh 3.55µM, HP1b chromo inh 7.94µM, BAZ2B inh 39.8µM (no result: L3MBTL1 inh)
CN(C)c1ccc(-c2nc(NCCc3cnc[nH]3)c3ccccc3n2)cc1	none (no result: JMJD2A Tudor, HP1b chromo inh, BAZ2B inh, L3MBTL1 inh)
COc1ccc2c(c1)c(C(O)CN1CCN(Cc3ccc4c(c3)OCO4)CC1)c(C)n2C (centres undefined)	JMJD2A Tudor 56.2µM, G9a inh 50.1µM, HP1b chromo inh inconclusive, BAZ2B inh inconclusive
COc1ccccc1NC(=O)C(=O)N/N=C(\C)CC(=O)Nc1ccccn1	BAZ2B inh 79µM (no result: G9a inh)
COCCSc1ccccc1C(=O)Nc1ccc2c(c1)OCO2	Sfp inh inconclusive (no result: G9a inh)
C=CCOc1cccc(C(=O)N2CCCC(Nc3ccc4c(c3)OCCO4)C2)c1 (centres undefined)	JMJD2A Tudor inconclusive, G9a inh inconclusive, BAZ2B inh 45µM (no result: L3MBTL1 inh)
COc1cc(F)c(S(=O)(=O)N2CCN(S(=O)(=O)c3ccc(N)cc3)CC2)c(F)c1	none (no result: G9a inh, Sfp inh, HP1b chromo inh, BAZ2B inh, L3MBTL1 inh)
Cc1ccc(NS(=O)(=O)c2ccc(CCC(=O)NCc3cccnc3)cc2)cc1	G9a inh 40µM
COc1ccc(N2CCN(c3cc(C)nc4ccc(OC)cc34)CC2)cc1	JMJD2A Tudor 44.7µM, G9a inh 50.1µM, HP1b chromo inh inconclusive, BAZ2B inh 31.6µM (no result: L3MBTL1 inh)
c1ccc(Nc2ccccn2)nc1	JMJD2A Tudor inconclusive, G9a inh 0.5µM, BAZ2B inh inconclusive (no result: L3MBTL1 inh)
NS(=O)(=O)c1ccc(N/N=C2/CCCc3ccccc32)c([N+](=O)[O-])c1	none
CCn1cc(C(=O)NN)c(=O)c2cc(F)c(N3CCN(C)CC3)cc21	none (no result: L3MBTL1 inh)
C#CCOCCOCCOCCNc1nc(N2CCN(C(=O)CCCCCCCCCCNC(=O)[C@H]([C@@H](C)CC)n3cc(CCCCCN)nn3)CC2)nc(N2CCN(C(=O)CCCCCCCCCCNC(=O)[C@H](CCCCN)n3cc(CCCC(=O)O)nn3)CC2)n1	JMJD2A Tudor inconclusive, BAZ2B inh inconclusive (no result: Sfp inh)
COC(=O)c1nn(-c2ccc(OC)cc2)c(=O)cc1NN	G9a inh 45µM, L3MBTL1 inh inconclusive
CCn1cc(C(=O)NCc2ccccc2)c(=O)c2cc(S(=O)(=O)N3CCCCCC3)ccc21	none (no result: Sfp inh, BAZ2B inh, L3MBTL1 inh)
Cc1ccccc1-c1cc(C(=O)NCc2cccc(C(F)(F)F)c2)n(CC2CC(c3cccnc3)=NO2)n1 (centres undefined)	none (no result: G9a inh, Sfp inh, BAZ2B inh)
COc1ccc2c(c1OC)C(=O)OC2Nc1nc(-c2ccc(-c3ccccc3)cc2)cs1 (centres undefined)	JMJD2A Tudor inconclusive, G9a inh 39.8µM, Sfp inh inconclusive, HP1b chromo inh inconclusive, BAZ2B inh inconclusive
CCOC(=O)c1cnc[nH]c1=O	none (no result: G9a inh, Sfp inh, BAZ2B inh, L3MBTL1 inh)
COc1ccc(NC(=O)c2c[nH]n3c(=O)cc(C4CCN(C(=O)OC(C)(C)C)CC4)nc23)cc1Cl	G9a inh 45µM, BAZ2B inh inconclusive (no result: L3MBTL1 inh)
Cc1cccc(Cc2c(C)[nH]c(=O)c(C#N)c2C)c1	BAZ2B inh 89µM
CCNS(=O)(=O)c1ccc(CCC(=O)NCc2cccnc2)cc1	none (no result: L3MBTL1 inh)
FC(F)(F)c1ccccc1C1C2=C(Nc3ncnn31)c1ccccc1CCC2 (centres undefined)	G9a inh inconclusive, Sfp inh 28µM (no result: JMJD2A Tudor, HP1b chromo inh, L3MBTL1 inh)
O=[N+]([O-])c1ccc(C(c2sc3nc(-c4ccco4)nn3c2O)N2CCN(c3cccc(Cl)c3)CC2)cc1 (centres undefined)	JMJD2A Tudor inconclusive, G9a inh 12.6µM, BAZ2B inh inconclusive (no result: Sfp inh, L3MBTL1 inh)

Source: PubChem BioAssay (National Center for Advancing Translational Sciences (NCATS))
